Reference: the supplement of paper PMC6555819

Tests used:
Assay in all cases: PBM binding z-score (relative to random genomic background probes); higher = stronger binding; sequences stand for … in GC…GCGATTGACAGCGTAGAATGAAGG
[1] = tested on: RARb homodimer (NR concentration 270 nM)
In short: (§1)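 Random background probes are the reference for binding z-scores. These scores derive from regression-normalized fluorescence on custom Agilent 4×180K protein-binding microarrays incubated 1 h with ligand-free nuclear receptor dimers. Binding was detected with antibodies against each partner (one per run).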

[2] = tested on: RARg:RXRa (NR concentration 270 nM, RXRa partner concentration 90 nM)
In short: as §1

[3] = tested on: RARg homodimer (NR concentration 270 nM)
In short: as §1

[4] = tested on: RXRa DBDmut IVT, anti-RXR (DBD mutation: RXRa K156A/R161A, NR concentration 90 nM)
In short: as §1

[5] = tested on: RXRa homodimer (NR concentration 180 nM)
In short: as §1

[6] = tested on: THRa:RXRa (NR concentration 90 nM, RXRa partner concentration 90 nM)
In short: as §1

[7] = tested on: THRa homodimer (NR concentration 90 nM)
In short: as §1

[8] = tested on: VDR homodimer (NR concentration 270 nM)
In short: as §1

Sequence	PBM binding z-score [1]	PBM binding z-score [2]	PBM binding z-score [3]	PBM binding z-score [4]	PBM binding z-score [5]	PBM binding z-score [6]	PBM binding z-score [7]	PBM binding z-score [8]
CCAACTAGGTCACGAAAGGTCAAAGTCGAATGAC	6.02	8.03	8.57	2.76	8.76	5.44	2.87	3.88
GCTAGCAGGCCATTTCGGTCACTCAATGACGGGC	1.03	0.276	0.793	0.0509	-0.116	0.245	-0.53	-0.487
TCGTGTAGGTTAGTCGGGGCATTCAGCCAACATA	1.23	0.373	0.49	1.14	0.427	1.55	0.941	1.28
CGGACGAGGGCATGAGTTGATAGCAAATGCCGAT	0.742	1.16	1.89	2.01	0.928	1.17	-0.188	1.46
GCTGCTAGGTCACCTGATGGTCAGCTAAAGCTCG	3.33	4.88	5.27	1.18	2.64	3	1.57	-0.0693
TCATATAGGTAAATGCTAGGTGGAAGTCCGATCT	-0.19	0.303	0.0562	1.28	0.571	0.0546	-0.18	0.0417
AATACAGGGTCATCGTAGTCCAGAGTACGCACAG	3.56	5.76	4.86	3.42	6.39	4.18	1.83	4.22
